aSyn 5UTR act: Activators via SNCA 5'UTR binding, MLPCN. activity score, % (tested at 7.5 µM), hits read low. AID 1814, 2009. alpha-synuclein 5'UTR reporter, activators screen. 7.1% of 300,000 active; in the data active means activity score below about -60%
Each line names hits and unclear results; the compound was inactive in the other large screens. The list is a sample of the results.

O=C(Nc1ccc2nc(-c3ccccc3)oc2c1)c1ccco1	aSyn 5UTR act -227
N#Cc1cc2c(nc1SCC(=O)N1CCOCC1)CCCCC2	aSyn 5UTR act -65
COc1cc(/C=C/c2nnc3c4ccccc4ncn23)cc(OC)c1OC	aSyn 5UTR act -80
O=C(NC1CCCCC1)C(=O)c1c[nH]c2ccccc12	aSyn 5UTR act -115.3
Oc1ccc(/C=N/NC(=S)Nc2cccnc2)cc1O	aSyn 5UTR act -141
O=C(c1ccc(Cl)cc1)c1coc2ccc(O)cc12	aSyn 5UTR act -128.3
COc1cccc2cc(-c3nc4ccccc4[nH]3)c(=O)oc12	aSyn 5UTR act -157
O=C(NC1CCCC1)c1cc2c(ccc3ccccc32)o1	aSyn 5UTR act -202
COC(=O)c1cccc(NC(=O)c2cc3sccc3n2C)c1	aSyn 5UTR act -76.0
Oc1ccc(NC(=S)N=Nc2c(O)[nH]c3ccccc23)cc1	aSyn 5UTR act -131
Cc1nc(/N=C(\N)Nc2ccccc2)nc2ccccc12	aSyn 5UTR act -132.7
COC(=O)c1cc(/C=C/c2ccccc2)[nH]n1	aSyn 5UTR act -117
Fc1ccccc1/C=N/Nc1ccc(Cl)nn1	aSyn 5UTR act -110
O=C(c1ccc(Br)cc1)C(CN1CCOCC1)c1ccccc1 (stereo unspecified)	aSyn 5UTR act -152
COc1ccc(/C=C2\SC(=S)N(CCCC(=O)Nc3ccc(O)cc3)C2=O)cc1	none
Cc1nnc(NC(=O)c2ccc3c(c2)OCO3)s1	aSyn 5UTR act -150
NNC(=O)c1cc2sccc2s1	aSyn 5UTR act -80
CSCC[C@@H](C(=O)Nc1ccc2c(c1)OCCO2)N1Cc2ccccc2C1=O	aSyn 5UTR act -85
O=[N+]([O-])c1ccc(O)c(NC(=S)Nc2ccccc2)c1	aSyn 5UTR act -156.6
COc1ccccc1CCNC(=O)C(=O)c1cn(CC(=O)N2CCOCC2)c2ccccc12	aSyn 5UTR act -106
CCOc1ccccc1/C=C/C(=O)c1ccc(Cl)cc1	aSyn 5UTR act -79.7
CCn1c(C)nc2c(C)[n+](CC(=O)c3ccc(Br)cc3)ccc21	aSyn 5UTR act -106
CC(=O)c1ccc(NC(=O)Oc2ccccc2)cc1	aSyn 5UTR act -63
O=C(Nc1ccccc1Cl)c1ccc(-c2ccccn2)s1	aSyn 5UTR act -120
O=C(N/N=C/c1ccc(N2CCOCC2)cc1)c1cccs1	aSyn 5UTR act -179
COCc1c(C(=O)Nc2ccc(Cl)cc2F)oc2ccccc12	aSyn 5UTR act -116.3
Cc1cnc(NC(=O)Nc2ccc(Cl)cc2)s1	aSyn 5UTR act -186.8
Nc1nc2ccccc2n1/N=C/c1ccc(-c2ccccc2)o1	aSyn 5UTR act -191
COc1ccc(-c2nnc(NC(=O)C(C)C)s2)c(OC)c1	aSyn 5UTR act -101
CCOC(=O)Nc1nc(-c2ccccc2)c(C(=O)c2ccc(Cl)cc2)s1	none
COc1ccccc1N1CCN(c2nc(C)nc3c2oc2ccccc23)CC1	none
CCCCNC(=O)CCC(=O)Nc1ccc2nc(N3CCC(C)CC3)cc(C)c2c1	aSyn 5UTR act -69
COc1ccc(C2OC3=C(Nc4cc(C)c(C)cc4N3)C2=O)cc1 (stereo unspecified)	aSyn 5UTR act -98
CCS(=O)(=O)N1N=C(c2cccs2)CC1c1cc2cc(C)ccc2nc1Cl (stereo unspecified)	aSyn 5UTR act -67.0
Cc1cccc(-c2nc(C#N)c(NC3CCCCC3)o2)c1	aSyn 5UTR act -171.2
CCc1ccc(/C=C2\SC(=S)N(CCC(=O)Nc3cc(C)on3)C2=O)cc1	none
CCCCc1c(C)nc2cc(-c3ccco3)[nH]n2c1=O	aSyn 5UTR act -68.1
Cc1c(C(=O)NCC2CCCO2)sc2nc(-c3ccc(F)cc3)cn12 (stereo unspecified)	aSyn 5UTR act -83.6
CC[n+]1c(/C=C/c2ccc(OC)c(OC)c2)ccc2ccccc21	aSyn 5UTR act -117
N/C(=N\OC(=O)c1cccc(F)c1)c1cccc([N+](=O)[O-])c1	aSyn 5UTR act -104
COc1cccc(Nc2nc(-c3cccnc3)cs2)c1	aSyn 5UTR act -173.1
O=C(CSc1nc2ccccc2[nH]1)Nc1nc(-c2cccc(Br)c2)cs1	aSyn 5UTR act -85
Oc1ccccc1-c1nnc(-c2ccc(C(F)(F)F)cc2)o1	aSyn 5UTR act -126
COc1cccc(/C=N/NC(=O)NC2CCCCC2)c1O	aSyn 5UTR act -97
Cc1cnc(C(=O)NCCc2ccc(Cl)cc2)cn1	aSyn 5UTR act -114
Cc1cccc(OCCCn2c(=O)sc3ccccc32)c1	aSyn 5UTR act -90
CC(=O)N1N=C(c2ccccc2)CC1c1cn(C)c2ccccc12 (stereo unspecified)	aSyn 5UTR act -117
C=CCNC(=S)N/N=C/c1ccc(-c2ccc(OC)cc2)o1	aSyn 5UTR act -61.8
CCOC(=O)C1(CCc2ccccc2)CCN(C(=O)Cc2nonc2C)CC1	aSyn 5UTR act -78
CC(C)(C)c1ccc(N=C2SCC(=O)N2Cc2cccs2)cc1	aSyn 5UTR act -72
CCC(C)(C)c1ccc(OCCCC[n+]2cccc(C)c2C)c(C(C)(C)CC)c1	none
O=C(NCCO)c1ccc2c3n(nc2c1)-c1ccccc1CO3	aSyn 5UTR act -105
COc1cc(C(=O)O/N=C(\N)Cc2ccc([N+](=O)[O-])cc2)cc(OC)c1OC	none
Cc1ccc(C(=O)Nc2cccc(C(=O)NCc3ccco3)c2)cc1	aSyn 5UTR act -71.6
COc1ccc(NC(=O)/C(C#N)=C/c2ccc(Br)o2)cc1	aSyn 5UTR act -66
COC(=O)Cc1ccc2oc(-c3cccnc3)nc2c1	aSyn 5UTR act -64

From PubChem
